In PubChem BioAssay (Tox21):
A number with no mark means an inactive call. Calls of active or inactive are those of the source. Calls come from the whole dose curve; as a rule, active = well fitted activation curve with a large enough effect in the repeat runs; inconclusive = weak or mixed curves; inactive = flat fitted curve, though single readings scatter.

Assay: A CellTox Green Cytotoxicity Assay to monitor cytotoxicity in HepG2 cells - 0 hour (AID 1224882); note: nearly all actives have a fitted effect of over 35% in size
Conditions: CellTox Green fluorescence; series mostly up to 76.8 µM; cytotoxicity: at the top concentration
Source text: National Center for Advancing Translational Sciences [NCATS]
NIH Chemical Genomics Center [NCGC]
U.S. Environmental Protection Agency [EPA]
National Institutes of Environmental Health Sciences [NIEHS]
National Toxicology Program [NTP]
Cell-based models are critical for drug discovery. Determining the natural cytotoxic effects resulting from test compounds is an essential research activity. A CellTox Green Cytotoxicity Assay to monitor cytotoxicity in real time of continues cell culture during 40 hours of the compound treatment was used to screen Tox21 10K library compounds in HepG2 cells. CellTox Green Cytotoxicity Assay is a nonlytic, homogeneous, biofluorescent method to measure cytotoxicity in cell culture after experimental manipulation. The assay system uses a proprietary asymmetric cyanine dye that is excluded from viable cells but preferentially stains the dead cell's DNA. […] Viable cells produce no appreciable increases in fluorescence. Therefore, the fluorescence signal produced by the binding interaction with dead cell DNA is proportional to cytotoxicity.
The mixture of HepG2 cell suspension and reagents were dispensed at 600cells/6 ul/well in 1536-well tissue culture treated black solid bottom plates using a Multidrop dispenser. After the assay plates were incubated at a 37 C/5% CO2 incubator for 5 hours, 23 nL of compounds dissolved in DMSO, positive and negative controls was transferred to the assay plate by a pintool work station. The plates were incubated at 37 C for 40 hours. The fluorescence intensity were measured at 0h, 8h, 16h, 24h, 32h and 40h time points using ViewLux plate reader during compound treatment.
% is set by controls: 0 for no effect and ±100 for the full control effect; potency is the fitted concentration of half-maximal effect.

Structure (SMILES) | cytotoxicity | Potency
CC(=O)c1c(C)cc(C(C)(C)C)cc1C | 2.07% | 
COC(=O)N/N=C/c1c[n+]([O-])c2ccccc2[n+]1[O-] |  | 23.9 µM (active)
CC(C)(C)C(=O)CCc1ccc(Cl)cc1 | -1.43% | 
CC(C)(O)c1ccc(C(C)(C)O)cc1 | 0.281% | 
CN(C)c1ccncc1 | 5.51% | 
C=CC(C)(CCC=C(C)C)OC(=O)C(C)C (stereo not given) | -6.86% | 
CC(C)(C)c1ccc(C(=O)CCCCl)cc1 | 0.257% [at 35.3 µM] | 
CCN1CCN(C(=O)N[C@@H](C(=O)N[C@@H]2C(=O)N3[C@@H]2SC(C)(C)[C@H]3C(=O)O)c2ccccc2)C(=O)C1=O | -14% [at 35.3 µM] | 
CCN1CCN(C(=O)N[C@@H](C(=O)N[C@@H]2C(=O)N3C(C(=O)O)=C(CSc4nnnn4C)CS[C@H]23)c2ccc(O)cc2)C(=O)C1=O | 6.95% [at 35.3 µM] | 
C=CCOC(=O)CCCCCCCC | 1.01% | 
CCOC(=O)CC | -2.03% | 
CCC(=O)OCCOc1ccccc1 | -8.03% | 
CC(=O)SCC(CC(=O)c1ccc(C)cc1)C(=O)O (stereo not given) | -0.457% [at 35.3 µM] | 
C=CC(=O)OCC[N+](C)(C)C | 5.76% | 
CCCCNCC | -3.57% | 
CCCCCCCCCCCCCCCC(=O)OC | -12.7% [at 15.8 µM] | 
O=C(CCBr)N1CCN(C(=O)CCBr)CC1 | 1.56% [at 35.3 µM] | 
N[C@H]1C(O)O[C@H](CO)[C@@H](O)[C@@H]1O (stereo not given in full) | 1.07% [at 35.3 µM] | 
O=C(OOC(=O)c1ccccc1)c1ccccc1 | 10.5% [at 35.3 µM] | 
C=CCON/C(CCC)=C1\C(=O)CC(C)(C)C(C(=O)OC)=C1O | 2.19% | 

Structure (SMILES) | cytotoxicity | Potency
Cc1ccc(OC(=O)CC(C)C)cc1 | 6.84% | 
Cc1nnc(C(=O)NC(C)(C)c2nc(C(=O)NCc3ccc(F)cc3)c(O)c(=O)n2C)o1 | -1.75% [at 35.3 µM] | 
CCCCOCCCC | 4.12% | 
CC(C)(C)OC=O | 1.97% | 
C[C@@H]1NC(=O)[C@@H](N)CNC(=O)[C@H](C2CCNC(N)=N2)NC(=O)/C(=C/NC(N)=O)NC(=O)[C@H](CNC(=O)C[C@@H](N)CCCN)NC1=O (stereo not given in full) | -4.92% [at 0.29 µM] | 
CCCC(=O)C(CC)Sc1ccoc1C (stereo not given) | 1.63% | 
O=S(=O)(O)c1cc(I)c(O)c2ncccc12 | 1.61% [at 35.3 µM] | 
N#Cc1cc(NC(=O)C(=O)O)c(Cl)c(NC(=O)C(=O)O)c1 | 2.1% [at 35.3 µM] | 
CCN(CC)CC | 0.742% | 
CCOC(=O)[C@H](CCc1ccccc1)N[C@H]1CS[C@H](c2cccs2)CN(CC(=O)O)C1=O | 0.578% [at 35.3 µM] | 
C/C(Cl)=C/CCl | -1.48% | 
Cc1ccc(O)c([N+](=O)[O-])c1 | -4.9% | 
CCOC(=O)COc1ccc2c(C)c(CCN(CC)CC)c(=O)oc2c1Cl | -7% [at 35.3 µM] | 
O=S(=O)(O)CC(O)CCl (stereo not given) | 1.19% | 
N=C(N)N | 8.25% [at 35.3 µM] | 
O=C(O)CCCCCCCCCC(=O)O | -4.79% | 
COC(=O)/C=C(\C)CCC=C(C)C | -8.61% | 
O=C(O)COc1ccc2ccccc2c1 | 1.04% | 
CCOc1ccccc1OCCN[C@H](C)Cc1ccc(OC)c(S(N)(=O)=O)c1 | 14.5% [at 35.3 µM] | 
O=C[C@@H](O)[C@H](O)[C@H](O)CO | -1.97% | 
